This is a sample that favours compounds with a hit; in the whole collection about 7.9% have one here.
Lassa entry inh: qHTS for Inhibitors of binding or entry into cells for Lassa Virus; 300,000 compounds, 1.2% hits; AID 540256, 2011; Lassa virus pseudotype entry inhibition, cell reporter; Potency, µM (top dose mostly 37.9 µM), usual class: inhibitors; calls by dose curve; tested in HEK293 cells; note: nearly all actives have a fitted effect of over 50% in size
FMDV antiviral: High Throughput Screening for Foot and Mouth Disease Virus Antivirals; FMDV antiviral cell-based qHTS; Potency, µM (titrated, usually from 57.9 µM), most hits filed as inhibitors; 410,000 compounds, 1.2% hits; calls by dose curve; tested in HEK293T cells; note: read-out not given here; nearly all actives have a fitted effect of over 45% in size
MARV entry inh: qHTS for inhibitors of binding or entry into cells for Marburg Virus; 300,000 compounds, 1.8% hits; AID 540276, 2011; Potency, µM (doses to about 37.8 µM), hits mostly inhibitors; Marburg virus pseudotyped entry inhibition, cell reporter; calls by dose curve; tested in HEK293 cells
HCMV inh: qHTS Assay for inhibitors of the human cytomegalovirus (HCMV). HFF cells, HCMV-luciferase reporter, 72 h; active compounds read low. activity change, negative = inhibition, % at 57.5 µM. 410,000 compounds, 4.5% hits; in the data active = activity change below about -60%; inconclusive = no clear call, values can overlap the other calls; inactive = above about -39%
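Human foreskin fibroblasts infected with luciferase-reporter HCMV at MOI 1 PFU/cell, compounds at two doses. Luciferase measured 72 h post infection; normalized to buffer-only basal and Salinomycin (10uM) controls.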
HCV inhibitor: qHTS Assay for Inhibitors of Hepatitis C Virus (HCV) | Huh7.5.1 HCVcc-Cre infection, luciferase reporter, 44 h | Potency, µM (titrated, usually from 41.8 µM), actives largely listed as inhibitors | 340,000 compounds, 3.4% hits | AID 651820, 2012; active = well fitted inhibition curve with a large enough effect; inconclusive = small, poorly fitted or top-dose-only effect, or another doubt; inactive = no such curve, though single readings can be large or run the other way
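Reporter virus HCVcc-Cre (~0.5 moi) infects cells exposed to compound; seeding density 1,000 cells/well with 4 h settling beforehand. Luminescence, 15 sec read, taken 44 h post-infection following a 15 min RT substrate incubation.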
Each line names hits and unclear results; the compound was inactive in the other large screens.

OCCN1CCN(C(c2cccs2)c2ccc3cccnc3c2O)CC1 (stereo not drawn)	none (no result: Lassa entry inh, FMDV antiviral, HCMV inh, HCV inhibitor)
Cc1ccc(C(=O)Nc2onc3c2CCCC3)cc1	Lassa entry inh inconclusive, FMDV antiviral 8.9µM, MARV entry inh inconclusive, HCMV inh -75 (no result: HCV inhibitor)
Cc1cccc(-n2c(SCC(=O)N3CC(=O)Nc4ccccc43)nc3ccccc3c2=O)c1	Lassa entry inh inconclusive, HCMV inh -62.1
CSCCC(NS(=O)(=O)c1ccc(C)cc1)C(=O)N1CCN(C(c2ccccc2)c2ccccc2)CC1 (stereo not drawn)	Lassa entry inh 3.55µM, MARV entry inh inconclusive, HCV inhibitor inconclusive
COc1cc(OC)c(N(C)S(=O)(=O)c2cccc(C(=O)OCC(=O)N(C)Cc3ccccc3)c2)cc1Cl	HCMV inh -63, HCV inhibitor 11µM (no result: Lassa entry inh, MARV entry inh)
O=C(N/N=C/c1cc(Br)c(Br)o1)c1cc2ccccc2o1	Lassa entry inh inconclusive, MARV entry inh inconclusive, HCMV inh active
Cc1ccccc1NC(=O)COC(=O)c1ccc(CSc2ccc(Cl)cc2)cc1	Lassa entry inh inconclusive
COC(=O)c1c(NC(=O)c2cccnc2)sc(C)c1C	FMDV antiviral inconclusive, HCV inhibitor 10µM (no result: HCMV inh)
Cc1nn(S(=O)(=O)c2ccc(C(C)C)cc2)c(C)c1S(=O)(=O)N1CCCCCC1	none (no result: MARV entry inh, HCV inhibitor)
S=C(NCCCc1ccccc1)Nc1ccccc1Cl	HCMV inh -60
Cc1cc(N=Nc2ccccc2C)ccc1N	HCV inhibitor 13µM
Cn1nc(C(=O)NCc2ccccc2Cl)c2c1-c1ccccc1S(=O)(=O)C2	none (no result: MARV entry inh)
CCc1cc2c(=O)n(Cc3ccco3)c(SCC(=O)NC3CCS(=O)(=O)C3)nc2s1 (stereo not drawn)	none
FC(F)(F)c1cccc(Sc2nc(-c3ccccc3)nnc2C(F)(F)F)c1	Lassa entry inh inconclusive, FMDV antiviral inconclusive
Cc1[nH]n(-c2ncc(-c3ccccc3)s2)c(=O)c1C(c1ccc(Br)cc1)C(C#N)C#N (stereo not drawn)	FMDV antiviral 28µM
COc1ccc(CN2CCN(CCSc3ccc(C)cc3)CC2)c(OC)c1OC	FMDV antiviral inconclusive, HCV inhibitor 14.1µM (no result: Lassa entry inh, MARV entry inh)
COc1ccc(NC(=S)N(CCc2c(C)[nH]c3ccccc23)Cc2ccco2)cc1	Lassa entry inh inconclusive, MARV entry inh 13µM, HCMV inh inconclusive
COC(=O)c1cccc(NC(=O)c2ccc3c(c2)C(=O)N(C(C)(C)C)C3=O)c1	HCV inhibitor inconclusive
N#CCSc1nnc(COc2cccc3ccccc23)n1-c1ccccc1	Lassa entry inh inconclusive, FMDV antiviral 14.1µM, MARV entry inh inconclusive, HCV inhibitor inconclusive
CCOC(=O)/C(=C\c1cccc(O)c1)c1nc2sc(C)c(C)c2c(=O)[nH]1	Lassa entry inh inconclusive, FMDV antiviral 11.2µM, MARV entry inh inconclusive, HCMV inh -99.4
CC(=O)c1cnn(-c2nc3c(C)cccc3s2)c1C	Lassa entry inh inconclusive, HCMV inh -98.8
N#CC(C#N)=C(N)/C(C#N)=C/c1ccc2[nH]ccc2c1	none (no result: Lassa entry inh, MARV entry inh, HCMV inh, HCV inhibitor)
Cc1sc2ncn(CC(=O)Nc3ccc(F)cc3Cl)c(=O)c2c1S(=O)(=O)N1CCN(c2ncccn2)CC1	none (no result: HCV inhibitor)
Nc1c(-c2nc(-c3cccs3)no2)nnn1-c1cccc(Cl)c1	Lassa entry inh inconclusive (no result: MARV entry inh, HCV inhibitor)
CCC1CN(C(=O)N2CCC(C(=O)NCCc3ccc(OC)cc3OC)CC2)c2cc(C)ccc2O1 (stereo not drawn)	FMDV antiviral 28µM (no result: MARV entry inh, HCV inhibitor)
COCOc1c2c(c(OCOC)c3c(OCOC)cccc13)/C(=N/N[S+](=O)([O-])c1ccc(C)cc1)C1=C2CCCC1	none (no result: Lassa entry inh, FMDV antiviral, HCMV inh, HCV inhibitor)
CCN(CC)c1ccc2c(cc1=O)[C@@H](NC)CCc1cc(OC)c(OC)c(OC)c1-2	Lassa entry inh 1.1µM, MARV entry inh 4µM, HCMV inh -92
CCc1sc(C(=O)NCCc2ccc(S(N)(=O)=O)cc2)cc1Br	Lassa entry inh inconclusive, HCMV inh -68
Cc1cccc(-c2cccc(NC(=O)C3CCCN(C(=O)c4cccnc4)C3)c2)c1 (stereo not drawn)	HCMV inh inconclusive, HCV inhibitor inconclusive (no result: Lassa entry inh, MARV entry inh)
CN1CCN(c2ncnc3scc(-c4ccccc4Cl)c23)CC1	FMDV antiviral inconclusive, MARV entry inh inconclusive, HCMV inh -73
COc1ccc(N(CC(=O)NC(C)c2ccccc2)S(=O)(=O)c2c(C)nn(C)c2C)cc1 (stereo not drawn)	MARV entry inh inconclusive (no result: HCV inhibitor)
CCCCOc1ccccc1C(=O)Nc1onc2c1CCCC2	none (no result: HCV inhibitor)
COc1ccc(NC(=O)c2nnn(Cc3ccccc3C)c2N)c(OC)c1	none (no result: HCV inhibitor)
N=c1c(C(=O)NCc2ccccc2)cc2c(=O)n3ccccc3nc2n1Cc1ccco1	MARV entry inh 11µM, HCV inhibitor 7.9µM
CCc1nc2ccc(Br)cc2c(=O)n1-c1ccccc1C(F)(F)F	HCV inhibitor inconclusive
Fc1ccc(C2=NOC(c3nnc(-c4ccccc4)o3)C2)cc1 (stereo not drawn)	HCMV inh -65 (no result: Lassa entry inh, MARV entry inh)
COc1ccc(CN2CCc3ccccc3C2)c(OC)c1	none
CCC(=O)N1CCc2cc(Br)cc(S(=O)(=O)CCC(=O)Nc3ccc(C)c(C)c3)c21	HCMV inh inconclusive (no result: MARV entry inh, HCV inhibitor)
O=[N+]([O-])c1cc(-c2nc(-c3ccncc3)no2)ccc1Cl	HCMV inh -64
CCC(C)NC(=O)Cn1c(=O)n(CC2CCC(C(=O)NC)CC2)c(=O)c2sccc21 (stereo not drawn)	none (no result: MARV entry inh, HCV inhibitor)
Cc1cc2c(Nc3ccc(C(=O)O)cc3)ncnc2s1	none (no result: Lassa entry inh, MARV entry inh)
O=[N+]([O-])c1cc(-c2nc(-c3ccccc3)no2)ccc1NC1CCCC1	MARV entry inh inconclusive (no result: HCV inhibitor)
CCOC(=O)C1C(=O)C=C(c2ccc(Br)cc2)CC1c1ccco1 (stereo not drawn)	Lassa entry inh 15µM, FMDV antiviral inconclusive, MARV entry inh inconclusive
O=C(NCC1Cc2cccc(-c3ncccn3)c2O1)c1cccc(-c2ccccc2F)c1 (stereo not drawn)	none (no result: Lassa entry inh, MARV entry inh, HCMV inh, HCV inhibitor)
CCOC(=O)c1c(C)c(C(=O)NCc2ccc(Cl)cc2)c(C)n1C	none (no result: Lassa entry inh, HCV inhibitor)
CSc1nc(C)c2c(n1)N(c1cccc(C)c1)CC2	HCV inhibitor 10µM
COc1ccc(C=C2C(=O)NC(=S)NC2=O)cc1OC	none
O=C(CN1CCN(Cc2ccc(F)cc2)CC1)NCCc1ccccc1	Lassa entry inh inconclusive, HCMV inh -81
O=[N+]([O-])c1cccc(S(=O)(=O)NCc2ccncc2)c1	FMDV antiviral inconclusive, HCMV inh inconclusive, HCV inhibitor 12.6µM
